Shown are actives, neighbours in structure and some others; about 12% of the full set was active somewhere.
HP1b chromo inh = HTS for Inhibitors of HP1-beta Chromodomain Interactions with Methylated Histone Tails; AlphaScreen HP1-beta / biotin-H3K9me3 peptide binding; Chromobox protein homolog 1 (Homo sapiens), P83916; 390,000 compounds, 0.56% hits; Potency, µM (doses to about 114 µM), for the others: at the top dose activity change, negative = inhibition, hits mostly inhibitors; further: nearly all actives have a fitted effect of over 70% in size
Target sequence (P83916 whole entry, looked up): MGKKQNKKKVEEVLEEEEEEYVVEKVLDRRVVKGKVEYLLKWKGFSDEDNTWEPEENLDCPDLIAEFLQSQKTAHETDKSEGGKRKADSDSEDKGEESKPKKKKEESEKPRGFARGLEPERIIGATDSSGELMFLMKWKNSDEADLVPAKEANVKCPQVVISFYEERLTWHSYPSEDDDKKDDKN
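Compound inhibition of the preformed complex between 50 nM HP1-beta and 50 nM biotinylated H3K9me3 peptide was read by AlphaScreen. Buffer was PBS pH 7.4 with 0.01% Tween-20. Incubations ran 30 min at room temperature, with 10 ug/mL donor/acceptor beads.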
Sfp inh = qHTS Assay for Inhibitors of Bacillus subtilis Sfp phosphopantetheinyl transferase (PPTase) | 310,000 compounds, 3.5% hits | Potency, µM, inactives show largest response in the series, negative = inhibition, most hits filed as inhibitors | Biochemical Sfp PPTase activity, qHTS | 4'-phosphopantetheinyl transferase ffp (Bacillus subtilis), Q9F4F7 | AID 1490, 2009;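 further: the enzyme is Sfp with the accession as filed and its product quenches rhodamine fluorescence; 0% = enzyme reaction without inhibitor and -100% = no enzyme wells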
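Fluorescence-quenching assay: 15 nM Sfp-PPTase preincubated 15 min at room temperature with compound, then 5 uM rhodamine-CoA and 12.5 uM BHQ-2-labelled YbbR peptide added. Fluorescence (ex 525/em 598 nm) read at start and after 30 min; difference gives rate.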
L3MBTL1 block = qHTS Assay for the Inhibitors of L3MBTL1; Lethal(3)malignant brain tumor-like protein 1 (Homo sapiens), Q9Y468; AlphaScreen L3MBTL1–H3K9me1 peptide binding; Potency, µM (top dose mostly 57.1 µM), for the others: top-dose activity, negative = inhibition, usual class: inhibitors; 230,000 compounds, 0.66% hits; AID 485360, 2010; further: on the % scale 0 is the no-effect control and ±100 the full control effect; nearly all actives have a fitted effect of over 60% in size
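Displacement of a biotinylated histone H3(1-15) peptide monomethylated at Lys9 (75 nM) from L3MBTL1 (50 nM) was measured by AlphaScreen after a 30 min room-temperature compound incubation; cefsulodin titration served as intraplate control.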
G9a inh = qHTS Assay for Inhibitors of Histone Lysine Methyltransferase G9a; Histone-lysine N-methyltransferase EHMT2 (Homo sapiens), Q96KQ7; G9a H3K9 monomethylation, AlphaScreen, 2 h; Potency, µM (titrated, usually from 102 µM), for the others: at the highest dose activity, negative = inhibition, usual class: inhibitors; 350,000 compounds, 8.8% hits; further: on the % scale 0 is the no-effect control and ±100 the full control effect; nearly all actives have a fitted effect of over 75% in size
Target sequence (Q96KQ7 913-1193 limits assumed): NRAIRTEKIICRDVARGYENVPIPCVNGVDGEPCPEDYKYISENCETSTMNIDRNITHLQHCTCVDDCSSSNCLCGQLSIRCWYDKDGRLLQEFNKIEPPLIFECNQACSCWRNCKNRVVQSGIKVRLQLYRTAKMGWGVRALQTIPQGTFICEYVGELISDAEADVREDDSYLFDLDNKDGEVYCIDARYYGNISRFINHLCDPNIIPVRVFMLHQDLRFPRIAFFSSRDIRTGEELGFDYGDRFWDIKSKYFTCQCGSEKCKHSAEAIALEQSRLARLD
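G9a (20 nM) preincubated 15 min RT with compounds, then 500 nM biotinylated H3K9 peptide and 20 uM SAM added; 2 h RT reaction. Monomethyl-H3K9 product detected by AlphaScreen with anti-H3K9me1 antibody, streptavidin donor and anti-rabbit IgG acceptor beads.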
JMJD2A Tudor inh = qHTS Assay for Inhibitors of JMJD2A-Tudor Domain; Lysine-specific demethylase 4A (Homo sapiens), O75164; AlphaScreen JMJD2A-Tudor / H3K4me3 peptide binding; Potency, µM (top dose mostly 114 µM), inactives show at the top dose activity change, negative = inhibition, usual class: inhibitors; 390,000 compounds, 4.4% hits; AID 504339, 2011; further: on the % scale 0 is the no-effect control and ±100 the full control effect; nearly all actives have a fitted effect of over 50% in size
BAZ2B inh = qHTS Assay for Inhibitors of BAZ2B; Potency, µM (titrated, usually from 114 µM), without a hit: at the highest dose activity change, negative = inhibition, most hits filed as inhibitors; 360,000 compounds, 4.4% hits; AlphaScreen BAZ2B-H3K14Ac peptide displacement; Bromodomain adjacent to zinc finger domain protein 2B (Homo sapiens), Q9UIF8; AID 504333, 2011; further: on the % scale 0 is the no-effect control and ±100 the full control effect; nearly all actives have a fitted effect of over 60% in size
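Compounds, titrated to a top concentration of 110 uM, were incubated 30 min at room temperature with preformed BAZ2B/acetyl-K14 H3 peptide complex (50 nM each). Proximity signal was measured by AlphaScreen after 20 min with beads.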
* hit, by the source's call; ? = inconclusive; . = no result given; ! = a repeat was not active; [ ] = remark or other dose. The call rests on the fitted dose curve; in most records, active means well fitted curve in the direction sought with a large enough effect; inconclusive means small, poorly fitted or top-dose-only effect, or another doubt; inactive means no such curve, though single readings can be large; an effect the other way counts as inactive or inconclusive. Potency means the concentration at half of the fitted maximal effect.

SMILES	HP1b chromo inh	Sfp inh	L3MBTL1 block	G9a inh	JMJD2A Tudor inh	BAZ2B inh
CN1CCN(c2ccc(-c3nc(-c4ccccc4)no3)cc2[N+](=O)[O-])CC1	14%	.	.	-1%[59 µM]	-27%	?
CSc1ccc(C2NC(=O)c3c(sc4c3CCN(C)C4)N2)cc1 (centres undefined)	1%	?	.	40µM*	?	-34%
O=C(NCCc1ccccc1)c1nc2nc(-c3cccs3)cc(C(F)(F)F)n2n1	50%	?	-22%	-44%[59 µM]	?	50µM*
COC(=O)c1ccc2c(=O)n(CCc3ccc(S(N)(=O)=O)cc3)c(SCC(=O)C(C)(C)C)nc2c1	36%	.	.	2%[59 µM]	-11%	2%
COc1cccc(Cn2c(=O)c(-c3cccs3)nc3cnc(OC)nc32)c1	.	-1%	.	2%[0.501 µM]	.	.
Cc1ccc(-c2cn3nc(N4CCCC(C(=O)Nc5ccc(F)cc5)C4)sc3n2)cc1 (centres undefined)	6%	.	.	-9%[59 µM]	-26%	-16%
C/C(=C\c1ccccc1)CN(C)CCN(C)C	.	9%	6%	56µM*	.	-2%
COc1ccccc1N1CCN(/N=C/c2cc(OC)c(O)c(OC)c2)CC1	-41%	40µM*	-7%	13µM*	89µM*	?
CCOC(=O)C1=C(CS(=O)(=O)c2ccc(F)c(C)c2)NC(=O)NC1c1ccc(F)c(F)c1 (centres undefined)	14%	.	.	4%[59 µM]	-25%	-6%
O=C(CSc1nnc(-c2ccccc2)c2ccccc12)NCC1CCCO1 (centres undefined)	.	-29%	-6%	-12%	.	.
CCC(=O)N1CCc2cc(Br)cc(S(=O)(=O)CCC(=O)N(C)c3cccc(C)c3)c21	?	.	28µM*	-3%[12.7 µM]	50µM*	45µM*
COc1ccc(-c2nnc(SCCC(=O)O)n2-c2ccccc2)cc1	41%	23%	.	?	40µM*	-14%
COc1cccc(OCCOc2ccc(/C=C3\C(=N)N4N=C(S(C)(=O)=O)SC4=NC3=O)cc2OC)c1	-3%	-7%	.	40µM*	56µM*	79µM*
COc1cc(/C=C2\C(=N)N3N=C(C)SC3=NC2=O)cc(OC)c1OCCOc1ccccc1C	-7%	2%	0%[2.29 µM]	12%[0.501 µM]	-27%	-9%
C=CCn1c(-c2ccccc2)c[nH]c1=S	?	79µM*	1%	?	7.9µM*	-34%
CC(=O)Nc1scc(C)c1-c1nc2ccccc2s1	123%	-18%	79%	54%	74%	48%
Cc1ccc(Cl)cc1N1CCN(S(=O)(=O)c2cn(C)c(C)n2)CC1	7%[57 µM]	.	.	1%[59 µM]	56µM*	-22%
NC(=O)N/N=C/c1ccccc1OCC(=O)NCc1ccccc1	38%	16%	-3%	-10%	1%	1%
Cc1c(C(=O)N(Cc2ccc(N(C)C)cc2)CC2CCCO2)oc2ccccc12 (centres undefined)	?	-12%	.	14µM*!	28µM*	11µM*
CCCCc1ccc(/C=C2\C(=O)ON=C2c2ccccc2)s1	31%	-3%	3%	21%[59 µM]	-11%	9%
CC(=O)c1cccc(NC(=O)C2CCCN(c3nnc(-n4cccc4)s3)C2)c1 (centres undefined)	12%	.	.	-6%[59 µM]	-11%	-3%[57.1 µM]
O=C1SC(SC(=Nc2ccccc2)Nc2ccccc2)C(=O)N1c1ccccc1 (centres undefined)	?	-20%	-10%	45µM*	?	?
Nc1ccc(O)c([N+](=O)[O-])c1	-8%	.	?	-28%[0.501 µM]	-29%	-39%
CCCCOC(=O)c1ccc(NC(=O)c2ccc3c(c2)CCN3S(=O)(=O)c2ccccc2)cc1	41%	.	.	2%[59 µM]	-9%	-5%
O=C(NNC(=S)NC(=O)c1cccc([N+](=O)[O-])c1)c1ccc(Br)cc1	-1%	-2%	.	45µM*	-21%	-2%
SMILES	HP1b chromo inh	Sfp inh	L3MBTL1 block	G9a inh	JMJD2A Tudor inh	BAZ2B inh
c1ccc(Cc2ccc(OCCCNC3CCCC3)cc2)cc1	.	?	-1%	13µM*	.	56µM*
Fc1cc(Br)ccc1Nc1c2c(nc3nc(-c4cccs4)nn13)CCCC2	37%[57 µM]	.	.	-4%[59 µM]	-28%	3%
CC1=NN(c2ccccc2)C(=O)C1N=Nc1ccc(S(N)(=O)=O)cc1 (centres undefined)	45%	?	37%	?	-21%	-12%
COC(=O)c1ccccc1NC(=O)Cn1c(=O)n(Cc2ccccc2)c(=O)c2c(C)c(C)sc21	27%	79µM*	0%	11%[59 µM]	-2%	-16%
c1cncc(-c2nccc(NCc3cccs3)n2)c1	.	-18%	.	-11%[0.501 µM]	.	.
Cc1ccc(-n2c(C)nc3c(cnn3-c3ccccc3C)c2=O)cc1F	27%	.	.	2%[59 µM]	-19%	.
C#CCOCCOCCOCCNc1nc(N2CCOCC2)nc(N2CCN(C(=O)[C@H](CCCCN)n3cc([C@@H](N)CO)nn3)CC2)n1	17%	-11%	-4%	-30%[12.7 µM]	79µM*	50µM*
O=C(COc1ccccc1)Nc1ccc2nc(SCCOc3ccccc3)sc2c1	62%	.	.	2%[59 µM]	-11%	-36%
N#Cc1cccc(NC(=O)N2CC[C@@]3(CCCNC3)C2)c1	.	79µM*	.	-14%[12.7 µM]	.	.
COc1ccc(Cl)cc1NC(=O)Cn1nnc(C(=O)NCc2cccs2)c1N	-4%	.	.	-11%[59 µM]	-28%	.
COc1ccc(OC)c(S(=O)(=O)NCCc2csc3nc(-c4ccccc4)nn23)c1	27%	.	.	5%[59 µM]	-2%	-1%
NCC1CCCCC1CC(=O)O (centres undefined)	.	-10%	.	-3%[2.33 µM]	.	.
CCOC(=O)c1cnc(-n2cc(C)cn2)nc1NCc1ccc2c(c1)OCO2	34%	79µM*	-6%	1%[12.7 µM]	?	?
c1cc(CNc2ccc3c(c2)OCO3)ccn1	-54%	?	-14%	35µM*	?	?
CCN(CC(=O)Nc1ccc(N2CCOCC2)cc1)C(=O)c1ccc(C#N)cc1	6%	-8%	16%	45µM*	-14%	-9%
COc1ccc(C2=C(Nc3ccc(C)cc3C)c3ccccc3C2=O)cc1	-20%	.	.	?	28µM*	-25%
CC(C)CCC(CCNCc1ccccn1)c1ccc(Cl)cc1 (centres undefined)	?	?	.	-11%	79µM*	?

Source: PubChem BioAssay (National Center for Advancing Translational Sciences (NCATS))
